# Calls of active or inactive are those of the source.
# Columns and labels:
# [1] = small molecules captured by biotinylated probe aFSTL3 – biochemical, small-molecule microarray, fluorescence 635/667, stem cell growth factor project, primary screen (AID 1064); details: higher = more signal;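 further: measures binding of the biotinylated anti-FSTL3 antibody to printed compounds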
# [2] = binders from COS7 lysate, DM2A8 probe, primary screen, torsin A project, cell lysate, small-molecule microarray, fluorescence 635/667 (AID 1065); details: higher = more signal, COS7 lysate expressing mutant human TOR1A
# [3] = small molecules captured by biotinylated probe aFGF2 – biochemical, small-molecule microarray, fluorescence 635/667, stem cell growth factor project, primary screen (AID 1067); details: higher = more signal;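 further: measures binding of biotinylated aFGF2 protein to printed compounds on slides; z-score merges feature fluorescence and signal-to-noise across triplicate slides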
# [4] = small molecules captured by biotinylated probe aFGF10 – biochemical, small-molecule microarray, fluorescence 635/667, stem cell growth factor project, primary screen (AID 1071); details: higher = more signal;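 further: score merges 667 nm spot intensity and signal to noise from triplicate slides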
# [5] = biological target: Neurogenic locus notch homolog protein 2 (Homo sapiens) (UniProt Q04721); assay: small molecules binding Notch2 protein – biochemical, small-molecule microarray, 635 nm fluorescence, stem cell growth factors, primary screen (AID 1073); details: higher = more signal
# [6] = biological target: Pro-neuregulin-1, membrane-bound isoform (Homo sapiens) (UniProt Q02297); assay: small molecules binding neuregulin-1 protein – biochemical, small-molecule microarray, fluorescence 635/667, psychiatric disease protein project, primary screen (AID 1075); details: NRG1 binding, 635 nm fluorescence, higher = more signal;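 further: score combines 667 nm spot fluorescence with signal to noise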
# [7] = system: Neuregulin-1 EGF-like domain; assay: small molecules binding NRG1 EGF domain – biochemical, small-molecule microarray, 635 nm fluorescence, primary screen (AID 1081); details: higher = more signal;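 further: binding of the protein to compounds printed on small-molecule microarray slides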
# [8] = FRG1 expression reporter modulators in myotubes – cell-based, C2C12 myotubes, firefly/Renilla luciferase, luminescence, FRG1 inhibition for FSHD, primary screen (AID 1084); details: FRG1 promoter luciferase, higher = more signal, called active from +8 up or from −8 down
# [9] = small molecules captured by biotinylated probe aFST – biochemical, small-molecule microarray, fluorescence 635/667, stem cell growth factor project, primary screen (AID 1086); details: higher = more signal;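 further: score merges 667 nm fluorescence with signal-to-noise of each printed compound spot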
# [10] = binders of probe aHhip on microarray, primary screen, stem cell growth factor project, biochemical, small-molecule microarray, fluorescence 635/667 (AID 1087); details: higher = more signal;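 further: score merges spot fluorescence at 667nm with spot signal to noise ratio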
# [11] = system: PRMT1 (protein arginine N-methyltransferase 1); assay: small molecules binding arginine methyltransferase PRMT1 – biochemical, small-molecule microarray, 635 nm fluorescence, primary screen (AID 1088); details: higher = more signal;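 further: binding of Prmt1 protein to compounds spotted on small-molecule microarray slides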
# [12] = growth effects on S. cerevisiae YJM789 – YJM789 clinical isolate, OD600, 24 h, basal, primary screen (AID 1089); details: higher = more signal, called active from +8 up or from −8 down;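 further: growth of clinical yeast isolate S. cerevisiae YJM 789 seeded 1000 cells per well; test concentration not given here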
# [13] = S. pombe growth modifiers, basal conditions – strain 972, OD600, 24 h, no modulator, primary screen (AID 1090);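 further: basal condition with compound alone and no growth modifier present; test concentration not given here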; details: S. pombe 972 growth, higher = more signal, called active from +8 up or from −8 down
# [14] = budding yeast growth modifiers under rapamycin – strain BY4716, OD600, 96 h, primary screen (AID 1091); further: test concentration not given here; details: S. cerevisiae BY4716 + rapamycin, higher = more signal, called active from +8 up or from −8 down
# [15] = biological target: Torsin-1A-interacting protein 2 (Homo sapiens) (UniProt Q8NFQ8); assay: small molecules binding lysate-expressed LULL1 – cell lysate, human LULL1 lysate, 635/667 nm fluorescence, primary screen (AID 1092); details: small-molecule microarray, hLULL1 lysate binding, 635 nm fluorescence; higher = more signal;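 further: probe is lysate of COS7 cells overexpressing human LULL1; score merges per-feature 667 nm fluorescence with signal-to-noise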
# [16] = optical density change of DRC41 E. coli – strain DRC41, OD650, 24 h, E. coli filamentation project, primary screen (AID 1093);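 further: MC1000 strain lacking acrAB efflux and sulA so SOS filamentation is blocked; test concentration not given here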; details: E. coli DRC41 growth, higher = more signal, called active from +8 up or from −8 down
# [17] = probe aLefty2 binding to arrayed compounds – biochemical, biotinylated probe, 635/667 nm fluorescence, primary screen (AID 1094); details: small-molecule microarray, higher = more signal;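 further: score merges spot fluorescence near 667 nm with spot signal-to-noise ratio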
# [18] = system: Noggin (protein binding on small-molecule microarray); assay: small molecules binding Noggin protein – biochemical, 635/667 nm fluorescence, primary screen (AID 1095); details: 635 nm fluorescence, higher = more signal;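 further: score merges 667 nm feature fluorescence with signal to noise over triplicate slides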
# [19] = biological target: Neurogenic locus notch homolog protein 3 (Homo sapiens) (UniProt Q9UM47); assay: small molecules binding NOTCH3 protein – biochemical, 635/667 nm fluorescence, primary screen (AID 1096); details: small-molecule microarray, 635 nm fluorescence, higher = more signal
# [20] = probe aEGFR binding to arrayed compounds – biochemical, biotinylated probe, 635/667 nm fluorescence, primary screen (AID 1097); details: small-molecule microarray, higher = more signal;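 further: probe is a biotinylated anti-EGFR antibody binding compounds printed on slides; score combines fluorescence near 667 nm and signal to noise of each spot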
# Sequence of Pro-neuregulin-1, membrane-bound isoform (Homo sapiens) (Q02297 whole entry, looked up, the tested form may be a part, canonical isoform): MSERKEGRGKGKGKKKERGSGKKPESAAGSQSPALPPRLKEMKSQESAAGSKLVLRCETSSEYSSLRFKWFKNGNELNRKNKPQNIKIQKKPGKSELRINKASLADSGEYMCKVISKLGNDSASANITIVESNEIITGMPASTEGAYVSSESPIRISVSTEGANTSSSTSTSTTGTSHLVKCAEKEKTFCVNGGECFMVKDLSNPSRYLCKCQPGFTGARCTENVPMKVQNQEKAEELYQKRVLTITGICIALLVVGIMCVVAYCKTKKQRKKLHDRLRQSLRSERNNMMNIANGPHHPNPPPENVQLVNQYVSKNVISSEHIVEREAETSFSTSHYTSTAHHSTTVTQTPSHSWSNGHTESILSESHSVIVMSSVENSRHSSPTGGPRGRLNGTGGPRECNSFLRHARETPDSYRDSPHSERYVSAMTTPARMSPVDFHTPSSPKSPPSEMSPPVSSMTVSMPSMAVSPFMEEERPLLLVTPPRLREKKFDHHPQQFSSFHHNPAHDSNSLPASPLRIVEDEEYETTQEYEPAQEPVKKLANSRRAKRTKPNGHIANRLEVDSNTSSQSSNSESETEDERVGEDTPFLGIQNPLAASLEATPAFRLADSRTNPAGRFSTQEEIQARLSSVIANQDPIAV
# Sequence of Torsin-1A-interacting protein 2 (Homo sapiens) (Q8NFQ8 whole entry, looked up): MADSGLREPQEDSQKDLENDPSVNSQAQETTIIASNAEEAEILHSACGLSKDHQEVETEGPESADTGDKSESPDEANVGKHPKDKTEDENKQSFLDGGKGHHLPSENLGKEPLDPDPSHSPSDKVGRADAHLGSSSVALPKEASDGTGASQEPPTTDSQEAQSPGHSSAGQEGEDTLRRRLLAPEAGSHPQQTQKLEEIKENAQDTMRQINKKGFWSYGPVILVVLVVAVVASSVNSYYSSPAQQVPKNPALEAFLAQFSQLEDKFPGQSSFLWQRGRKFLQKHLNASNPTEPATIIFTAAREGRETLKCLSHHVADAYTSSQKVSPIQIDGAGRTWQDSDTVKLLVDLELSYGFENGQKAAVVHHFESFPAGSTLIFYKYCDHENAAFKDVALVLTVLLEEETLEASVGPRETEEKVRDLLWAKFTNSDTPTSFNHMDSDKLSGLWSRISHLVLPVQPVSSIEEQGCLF
# Sequence of Neurogenic locus notch homolog protein 3 (Homo sapiens) (Q9UM47 whole entry, looked up): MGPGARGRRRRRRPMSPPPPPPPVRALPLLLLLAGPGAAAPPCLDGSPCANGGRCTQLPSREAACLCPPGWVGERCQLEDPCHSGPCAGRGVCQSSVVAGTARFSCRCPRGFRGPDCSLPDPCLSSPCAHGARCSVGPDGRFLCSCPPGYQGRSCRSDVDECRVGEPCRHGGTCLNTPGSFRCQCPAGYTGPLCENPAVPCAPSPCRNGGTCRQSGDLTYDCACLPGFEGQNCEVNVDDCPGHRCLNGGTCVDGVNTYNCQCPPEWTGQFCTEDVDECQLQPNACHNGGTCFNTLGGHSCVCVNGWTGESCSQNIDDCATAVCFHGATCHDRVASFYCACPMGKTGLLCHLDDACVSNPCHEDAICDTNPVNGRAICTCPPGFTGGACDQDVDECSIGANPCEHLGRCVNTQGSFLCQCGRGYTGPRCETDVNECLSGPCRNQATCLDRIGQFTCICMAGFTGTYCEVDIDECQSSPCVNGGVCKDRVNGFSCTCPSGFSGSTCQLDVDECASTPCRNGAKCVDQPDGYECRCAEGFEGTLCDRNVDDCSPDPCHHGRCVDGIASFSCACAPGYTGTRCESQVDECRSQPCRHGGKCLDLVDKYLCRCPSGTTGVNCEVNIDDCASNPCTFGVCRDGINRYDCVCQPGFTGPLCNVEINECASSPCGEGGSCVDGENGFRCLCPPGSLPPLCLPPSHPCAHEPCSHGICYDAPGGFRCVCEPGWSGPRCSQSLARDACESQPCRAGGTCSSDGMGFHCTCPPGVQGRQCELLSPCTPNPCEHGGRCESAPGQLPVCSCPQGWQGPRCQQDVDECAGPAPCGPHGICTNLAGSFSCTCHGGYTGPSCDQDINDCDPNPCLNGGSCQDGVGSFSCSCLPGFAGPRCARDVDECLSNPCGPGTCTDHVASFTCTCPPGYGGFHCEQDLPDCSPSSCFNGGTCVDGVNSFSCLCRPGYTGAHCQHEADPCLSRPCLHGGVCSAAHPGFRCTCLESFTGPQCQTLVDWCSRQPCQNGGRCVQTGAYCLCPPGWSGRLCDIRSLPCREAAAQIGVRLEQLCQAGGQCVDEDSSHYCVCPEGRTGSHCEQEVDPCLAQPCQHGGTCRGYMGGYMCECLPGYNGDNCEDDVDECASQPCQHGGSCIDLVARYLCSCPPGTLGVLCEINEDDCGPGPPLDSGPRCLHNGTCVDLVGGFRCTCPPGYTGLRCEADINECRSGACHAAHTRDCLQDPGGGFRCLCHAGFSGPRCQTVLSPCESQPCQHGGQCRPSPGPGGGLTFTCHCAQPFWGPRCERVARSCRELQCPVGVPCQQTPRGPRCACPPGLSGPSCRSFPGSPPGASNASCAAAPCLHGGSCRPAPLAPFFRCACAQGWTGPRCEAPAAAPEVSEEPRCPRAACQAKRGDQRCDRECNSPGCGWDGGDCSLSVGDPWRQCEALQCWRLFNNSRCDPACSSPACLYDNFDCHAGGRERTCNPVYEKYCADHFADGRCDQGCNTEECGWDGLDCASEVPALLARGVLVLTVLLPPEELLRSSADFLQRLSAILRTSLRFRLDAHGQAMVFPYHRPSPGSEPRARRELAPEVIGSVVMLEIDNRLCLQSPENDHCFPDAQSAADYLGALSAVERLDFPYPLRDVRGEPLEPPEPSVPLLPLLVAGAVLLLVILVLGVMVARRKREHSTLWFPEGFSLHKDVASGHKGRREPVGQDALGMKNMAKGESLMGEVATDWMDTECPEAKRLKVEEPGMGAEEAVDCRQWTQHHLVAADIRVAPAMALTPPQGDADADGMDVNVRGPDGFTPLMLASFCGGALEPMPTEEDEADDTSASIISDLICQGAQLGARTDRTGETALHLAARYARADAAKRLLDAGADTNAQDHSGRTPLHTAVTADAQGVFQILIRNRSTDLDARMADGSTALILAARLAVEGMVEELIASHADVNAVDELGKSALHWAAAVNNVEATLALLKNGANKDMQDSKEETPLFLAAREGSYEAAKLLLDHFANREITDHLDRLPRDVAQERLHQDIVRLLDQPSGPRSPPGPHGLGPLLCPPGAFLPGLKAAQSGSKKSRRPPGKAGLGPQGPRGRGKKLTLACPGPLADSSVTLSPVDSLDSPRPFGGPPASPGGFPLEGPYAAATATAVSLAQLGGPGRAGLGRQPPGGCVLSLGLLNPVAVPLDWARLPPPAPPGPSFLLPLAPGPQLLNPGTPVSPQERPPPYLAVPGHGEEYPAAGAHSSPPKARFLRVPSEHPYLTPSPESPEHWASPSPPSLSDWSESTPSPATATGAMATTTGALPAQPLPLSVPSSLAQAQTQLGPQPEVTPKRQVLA
SMILES,composite z-score [1],composite z-score [2],composite z-score [3],composite z-score [4],composite z-score [5],composite z-score [6],composite z-score [7],z-score [8],composite z-score [9],composite z-score [10],composite z-score [11],z-score [12],z-score [13],z-score [14],composite z-score [15],z-score [16],composite z-score [17],composite z-score [18],composite z-score [19],composite z-score [20]
CC(CCN1CCCc2nc(C)c(C)cc21)=NOC(C)CN1CCCCc2nc(C)c(C)cc21 (stereo not given),-0.213,0.854,0.0766,0.644,1.51,0.303,1.13,1.21 (inactive),1.09,0.815,1.49,-0.415 (inactive),0.435 (inactive),0.837 (inactive),1.22,0.597 (inactive),0.0012,0.923,1.08,0.406
COC(=O)[C@H]1O[C@@H](c2c(OC)c(OC)c(C)c(OC)c2OC)[C@H](C)[C@@H](O)[C@H]1C,-0.341,0.499,0.0066,0.915,1.06,0.368,0.741,-0.204 (inactive),0.224,-0.0965,1.03,0.234 (inactive),0.346 (inactive),-0.438 (inactive),0.964,0.196 (inactive),-0.0131,0.585,1.1,0.0821
COc1cccc([C@H]2Oc3ccc(OC)cc3C(=NOC[C@@H](O)COCc3ccco3)[C@@H]2O)c1,-0.434,0.0488,-0.158,-1.12,-1.29,-0.984,-1.7,-0.765 (inactive),-0.625,-0.388,-1.03,-2.24 (inactive),-1.36 (inactive),-1.22 (inactive),-1.32,0.32 (inactive),-0.103,-0.149,-1.88,-0.274
CO[C@H]1COC(=O)CC=C[C@H](C)[C@@H](OC)COC(=O)[C@@H](C)NC(=O)CC=C[C@@H]1C,-0.548,1.9,-0.177,0.0365,-0.411,-0.255,0.515,0.447 (inactive),-0.251,-0.196,1.53,-1.02 (inactive),0.0386 (inactive),-1.67 (inactive),-1.92,-0.804 (inactive),-0.148,1.54,0.0946,-0.0727
O=C1[C@H]2[C@H]3[C@H](O)[C@H](O)CC(=NOCc4ccccc4)[C@@H]3CC[C@H]2C(=O)N1Cc1ccc2c(c1)OCO2,-0.138,-0.247,-0.0583,0.321,0.376,0.299,-0.0604,1.1 (inactive),0.357,0.0922,0.231,-0.559 (inactive),0.437 (inactive),-0.789 (inactive),0.664,1.1 (inactive),-0.17,0.297,0.428,0.0761
CCN1C(=O)[C@H]2[C@H]3[C@H](O)[C@H](O)CC(=O)[C@@H]3CC[C@H]2C1=O,-0.676,0.0277,-0.0692,0.463,0.575,0.379,1.01,-0.136 (inactive),0.276,-0.226,0.705,0.0074 (inactive),-0.268 (inactive),-0.139 (inactive),1.36,0.439 (inactive),-0.145,0.441,0.717,-0.0115

# Reference: PubChem BioAssay
